# Screening results (PubChem)
# Most compounds without a hit are left out; they make up all but 6.6% or so of the library.
# KB-3-1 cytotox: qHTS assay for MDR1-selective chemotherapeutics: Primary screen using the parental adenocarcinoma cell KB-3-1 | AID 1347075, 2019 | hit rate 1.4% among 400,000 | Potency, µM (series often up to 46.1 µM), most hits filed as cytotoxic | KB-3-1 viability, CellTiter-Glo ATP luminescence, 72 h; note: % is set by controls: 0 for no effect and ±100 for the full control effect; nearly all actives have a fitted effect of over 60% in size
#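 Screening of KB-3-1 cells (DMEM, 10% FBS, phenol-red free) ran from lowest to highest compound concentration; after 72 h at 37 °C viability was read luminescently and curves fitted.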
# TGFb SMAD3 inh: qHTS for Inhibitors of TGF-b. HepG2 CAGA-GFP TGF-b/SMAD3 reporter, GFP fluorescence, 18 h; TGF-beta stimulated, 500 pg/mL final. Potency, µM (titrated, usually from 46.1 µM), without a hit: top-dose activity, negative = inhibition, usual class: inhibitors. hit rate 1.2% among 410,000. AID 588855, 2011; note: % is set by controls: 0 for no effect and ±100 for the full control effect; nearly all actives have a fitted effect of over 65% in size
#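 Using HEPG2 CAGA-GFP reporter cells at 1000 cells/well, we pinned test compounds, stimulated with recombinant TGF-beta (500 pg/mL final) and measured total well GFP after 18 h.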
# KB-V1 MDR tox: qHTS assay for MDR1-selective chemotherapeutics: Primary screen using the drug-selected MDR subline cells KB-V1. Potency, µM (top dose mostly 46.1 µM), actives largely listed as cytotoxic. hit rate 3.4% among 400,000. AID 1347076, 2019. KB-V1 MDR cells viability, CellTiter-Glo, 72 h; note: % is set by controls: 0 for no effect and ±100 for the full control effect; nearly all actives have a fitted effect of over 60% in size
#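 In this primary screen, KB-V1 cells overexpressing P-gp are incubated with library compounds (lowest to highest concentration) for 72 h at 37 degrees C before a luminescent ATP viability read.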
# HepG2 viability: qHTS for Inhibitors of TGF-b: Cytotox Counterscreen; HepG2 CAGA-GFP viability, ATP luminescence, 18 h; Potency, µM (doses to about 46.1 µM), for the others: top-dose activity change, negative = cytotoxicity, actives largely listed as cytotoxic; hit rate 0.76% among 410,000
#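 HepG2 CAGA-GFP cells (1000/well, DMEM with 1% FBS) received compound, then TGF-beta at 500 pg/mL final, and were incubated 18 hours at 37 degrees C. Viability was read by CellTiter-Glo luminescence. Media-only wells were set as complete cell-killing and DMSO as no toxicity.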
# HT1080-NT tox: qHTS for induction of synthetic lethality in tumor cells producing 2HG: qHTS for the HT-1080-NT fibrosarcoma cell line | HT-1080-NT fibrosarcoma viability, CellTiter-Glo ATP luminescence, 48 h | AID 686970, 2013 | hit rate 1.6% among 360,000 | Potency, µM (titrated, usually from 46.1 µM), without a hit: top-dose activity, negative = less viability, actives largely listed as cytotoxic;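 note: NT is the 2HG producing partner of a matched IDH1 knockdown line; 0% = DMSO-treated cells and -100% = media-only wells without cells; nearly all actives have a fitted effect of over 55% in size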
#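 Fibrosarcoma NT cells, 750 per well in 5% FBS RPMI, were exposed to compound for 48 hours. Viability: CellTiter-Glo luminescence.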
# HT1080 IDH1KD tx: qHTS for induction of synthetic lethality in tumor cells producing 2HG: qHTS for the HT-1080-IDH1KD cell line. HT-1080 IDH1 knockdown viability, ATP luminescence, 48 h. Potency, µM (highest dose often 46.1 µM), for inactives: top-dose activity, negative = toxicity, most hits filed as cytotoxic. hit rate 2% among 360,000. AID 686971, 2013;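 note: 0% = DMSO wells and -100% = cell-free medium wells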
#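 Luminescent ATP read-out (CellTiter-Glo, 10 min at room temperature) after 48 h compound exposure at 37 °C gave viability of IDH1-knockdown HT-1080 cells. Activity was normalised to DMSO and cell-free wells, then fitted as concentration-response curves.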
# * = called active by the depositor; i = inactive; ? = inconclusive; · = no result shown. Calls come from the whole dose curve; as a rule, active = well fitted curve in the direction sought with a large enough effect; inconclusive = small, poorly fitted or top-dose-only effect, or another doubt; inactive = no such curve, though single readings can be large; an effect the other way counts as inactive or inconclusive. Potency is the fitted concentration of half-maximal effect.
SMILES,KB-3-1 cytotox,TGFb SMAD3 inh,KB-V1 MDR tox,HepG2 viability,HT1080-NT tox,HT1080 IDH1KD tx
Cc1ccc(NC(=O)CSc2nc3ccccc3nc2Cc2ccccc2)c(C)c1,i,12%,?,-11%,·,·
CCOC(=O)N1CCN(CC(=O)Nc2nc3ccccc3s2)CC1,i,-16%,12µM*,-17%,-8%,-12%
COCCNC(=O)c1cc(-c2ccc(-c3ccccc3)cc2)nc2ccccc12,21µM*,0%,i,-17%,?,?
C[C@H]1CN([C@@H](C)CO)C(=O)CCCn2nncc2CO[C@@H]1CN(C)S(=O)(=O)c1cn(C)cn1,i,21%,i,37%,6%,11%
CCOC(=O)N/N=C/c1cn(CCCOc2ccc(C)cc2)c2ccccc12,?,-27%,21µM*,-22%,1%,-7%
COc1ccc([C@@H]2C[C@H]3[C@@H](CN2S(=O)(=O)c2ccccc2)C(=O)C[C@@H](c2cccc4ccccc24)N3S(=O)(=O)c2ccc(C)cc2)cc1,i,3%,i,-1%,0%,1%
COc1ccc(OC)c(-c2cc(C(=O)Nc3c(C)nn(Cc4ccccc4Cl)c3C)no2)c1,?,?,i,-4%,11%,-6%
Cc1cc(C)c2c(N)c3cccc(C)c3nc2n1,7.3µM*,?,8.2µM*,26%,10µM*,9.2µM*
CN(C)CCCN(C(=O)c1ccc(S(=O)(=O)N2CCc3ccccc32)cc1)c1nc2ccc(F)cc2s1,i,?,i,-53%,-8%,?
Cc1ccc(S(=O)(=O)Cc2cc(F)c([N+](=O)[O-])cc2[N+](=O)[O-])cc1,?,?,?,-101%,2.9µM*,6.5µM*
COC(=O)COc1ccc(S(=O)(=O)Nc2ccc(C(N)=O)cc2)cc1Cl,i,-26%,i,-2%,20%,29%
Cc1cc(C)cc(NC(=O)C2CCCN(c3ncccn3)C2)c1 (centres undefined),i,3%,i,-15%,4%,13%
CC(=O)OC(=C(OC(C)=O)c1ccccc1)c1ccccc1,i,0%,i,5%,13%,-1%
CC(=O)Nc1ccc(NC(=O)c2cccc(-c3cc4ccccc4oc3=O)c2)cc1,?,-15%,i,-28%,24%,4%
CCOC(=O)C1CCN(CC(C)(C)NS(=O)(=O)c2ccc(C)cc2)CC1,i,17%,i,3%,-16%,-3%
COc1ccc(NC(=O)Cc2ccc(C)cc2)cc1S(=O)(=O)N1CCCCC1,i,-24%,?,-10%,-1%,-14%
COc1ccc(OCC(O)Cn2c(=N)n(Cc3ccccc3)c3ccccc32)cc1 (centres undefined),?,?,?,-97%,?,11µM*
Cc1cc(NC(=O)CSc2nnc(COc3cccc(C)c3C)n2Cc2ccco2)no1,i,21%,i,8%,10%,-4%
O=C(C1CCN(S(=O)(=O)c2cccc3nonc23)CC1)N1CCN(c2ccccc2)CC1,i,-15%,i,-9%,·,·
Cc1nn(C)c(C)c1S(=O)(=O)N1CCCC(C(=O)N2CCN(c3ccc(Cl)cc3)CC2)C1 (centres undefined),18µM*,0%,i,-13%,-3%,?
Cc1ccccc1NC(=O)N1CCCC(c2nc(-c3ccc(F)cc3)no2)C1 (centres undefined),i,-1%,15µM*,-5%,-13%,-29%
Cc1cc(C)nc(N2CCC(C(=O)Nc3ccc4c(c3)OCO4)CC2)n1,i,0%,?,1%,4%,0%
CCCOP(=O)(c1ccc(N(C)C)cc1)C(Nc1ccccc1)c1ccc(C)cc1 (centres undefined),i,?,21µM*,-41%,?,15µM*
COc1ccccc1C(=O)Nc1ccc(C(=O)/C=C/c2cccs2)cc1,i,?,23µM*,-9%,-22%,-19%
Cc1ccccc1CN(c1ccc(C(=O)Nc2ccccc2C(=O)NCc2ccco2)cc1)S(C)(=O)=O,i,-28%,8.2µM*,-10%,-10%,?
SMILES,KB-3-1 cytotox,TGFb SMAD3 inh,KB-V1 MDR tox,HepG2 viability,HT1080-NT tox,HT1080 IDH1KD tx
Cc1ccc(NC(=O)c2cc(-c3cccs3)nc3ccccc23)c(C)c1,i,-31%,i,-19%,·,·
NCc1cn(Cc2ccccc2)nc1-c1ccccc1,i,11%,i,-3%,·,·
CCCCN(Cc1cccs1)S(=O)(=O)c1cc(-c2cc(C)no2)ccc1C,·,-8%,·,-13%,·,·
CCOc1ccc(S(=O)(=O)N(CC(=O)O)c2ccc(C)cc2)cc1,i,-6%,i,-21%,17%,-2%
Cc1ccc(C(=O)Nc2nc(-c3ccccn3)cs2)s1,i,?,i,-8%,-28%,?
CC(C)NC(=O)Cn1c(=O)nc(-c2ccccc2)c2ccccc21,·,1%,·,4%,·,·
COc1cc(NC(=O)Cc2noc3ccccc23)cc(OC)c1OC,i,-24%,i,-12%,·,·
COc1ccc(N2CCN(C3CCCN(S(=O)(=O)c4ccc(C)cc4C)C3)CC2)cc1 (centres undefined),26µM*,?,i,-20%,0%,-13%
CN(C(=O)C(C)(C)C)c1ccc(OCC(=O)N2CCc3ccccc3C2)cc1,?,-4%,4.6µM*,-8%,?,-29%
O=C(NC1CCCCC1)C(c1ccco1)N(CCc1ccccc1)C(=O)C(F)(F)F (centres undefined),?,-12%,7.3µM*,-15%,0%,-15%
CCc1ccc(OCC(O)CN2CCC(CN3C(=O)c4cccc5cccc(c45)C3=O)CC2)cc1 (centres undefined),23µM*,-14%,?,-8%,-1%,8%
O=C(Nc1ccccc1N1CCOCC1)C1CCN(S(=O)(=O)c2ccccc2F)CC1,i,-22%,8.2µM*,-24%,20%,14%
Cc1ccc2oc(C(=O)Nc3ccc(S(=O)(=O)Nc4nc(C)cc(C)n4)cc3)cc(=O)c2c1,i,3%,i,5%,·,·
Cc1cccc(N2CCN(S(=O)(=O)c3csc(C(N)=O)c3)CC2)c1C,21µM*,?,i,-34%,·,·
COc1ccc2nc(NC(=O)c3cccc(-c4cc5ccccc5oc4=O)c3)sc2c1,?,-16%,?,-52%,15µM*,18µM*
CCC(=O)Nc1ccc(SC#N)cc1C,i,?,?,-42%,?,7.9µM*
CCOC(=O)c1ccc(NC(=O)CC2C(=O)N(c3ccccc3)C(=O)N2C2CCCCC2)cc1 (centres undefined),i,-8%,i,-5%,·,·
CCOc1cc(C(Nc2cc(C)ccn2)c2ccc3cccnc3c2O)ccc1OC (centres undefined),·,0.79µM*,·,-49%,·,·
O=C(Cc1cccc2ccccc12)NNC(=O)Nc1cccc(Cl)c1,i,3%,i,-22%,16µM*,?
